Reference: PubChem BioAssay (NCATS)
Records with an inconclusive call do not appear. The source made the active and inactive calls. Unless noted, calls come from the whole dose curve; as a rule, active = well fitted curve in the direction sought with a large enough effect; inconclusive = small, poorly fitted or top-dose-only effect, or another doubt; inactive = no such curve, though single readings can be large; an effect the other way counts as inactive or inconclusive.

Experiments:
[1] = AP1 Signaling Pathway (AID 357; active = well fitted curve in either direction with a large enough effect, not every such curve was filed as active;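 note: ME-180 reporter cells stimulated with EGF at its EC50 level; % is set by controls: 0 for no effect and ±100 for the full control effect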); conditions: ME-180 (cervical carcinoma) AP-1-bla reporter, EGF-induced, beta-lactamase ratio, 5 h; at 7.69 µM (top of the series) unless noted
Method in brief: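 Cells are seeded overnight, exposed to compound titrations and an EC50 level of EGF for 5 hours at 37 °C, then loaded with CCF4 dye for 2.5 hours. Beta-lactamase activity under the AP-1 element is read as a blue/green ratio.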

[2] = Stat Signaling Pathway (AID 446; active = well fitted curve in either direction with a large enough effect, not every such curve was filed as active;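 note: ME-180 cervical cancer cells given 40 pM IL-6 alongside compound; SIE-controlled beta-lactamase reporter measured as 460/530 nm FRET emission ratio; % is set by controls: 0 for no effect and ±100 for the full control effect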)
Method in brief: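 Normalization used AC90 stimulation (300 pM IL-6) and AC90 inhibition (125 nM pan-JAK inhibitor at 40 pM IL-6). The underlying signal is SIE-driven beta-lactamase in ME-180 cells after 5 h IL-6 exposure with compound.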

[3] = molecular target: Ubiquitin carboxyl-terminal hydrolase 1 (Homo sapiens) (UniProt O94782); assay: Inhibitors of USP1/UAF1: Pilot qHTS (AID 504865);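 note: rhodamine fluorescence freed from ubiquitin-rhodamine substrate followed over time; top concentration of the series differs between compounds; % is set by controls: 0 for no effect and ±100 for the full control effect; nearly all actives have a fitted effect of over 35% in size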
Ubiquitin carboxyl-terminal hydrolase 1 (Homo sapiens), sequence (O94782 whole entry, looked up): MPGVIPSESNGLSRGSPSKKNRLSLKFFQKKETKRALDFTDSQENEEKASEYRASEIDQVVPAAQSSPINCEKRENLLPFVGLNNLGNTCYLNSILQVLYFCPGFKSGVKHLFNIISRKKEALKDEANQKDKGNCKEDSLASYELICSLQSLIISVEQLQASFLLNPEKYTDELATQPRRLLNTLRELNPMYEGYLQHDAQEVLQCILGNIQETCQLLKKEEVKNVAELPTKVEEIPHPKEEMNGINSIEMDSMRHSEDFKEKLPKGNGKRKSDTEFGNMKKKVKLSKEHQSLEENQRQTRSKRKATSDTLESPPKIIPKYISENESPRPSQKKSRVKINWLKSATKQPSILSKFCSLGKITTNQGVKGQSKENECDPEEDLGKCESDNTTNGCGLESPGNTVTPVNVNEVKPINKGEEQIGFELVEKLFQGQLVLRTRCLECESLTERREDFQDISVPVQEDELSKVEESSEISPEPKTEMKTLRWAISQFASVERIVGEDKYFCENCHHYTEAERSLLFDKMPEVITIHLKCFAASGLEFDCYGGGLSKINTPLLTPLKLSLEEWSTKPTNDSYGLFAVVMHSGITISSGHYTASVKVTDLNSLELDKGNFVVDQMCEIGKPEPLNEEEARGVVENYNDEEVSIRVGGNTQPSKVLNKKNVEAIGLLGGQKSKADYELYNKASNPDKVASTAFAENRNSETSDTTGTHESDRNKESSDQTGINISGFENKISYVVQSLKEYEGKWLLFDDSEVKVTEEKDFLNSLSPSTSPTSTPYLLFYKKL
Method in brief: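 In 50mM HEPES pH 7.8 containing 0.5mM EDTA, 1mM TCEP, 0.1 mg/ml BSA and 0.01% Tween-20, 1nM USP1/UAF1 is exposed to compound for 15 min, then Ub-Rho (150nM final) is added and fluorescence is read over time.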

[4] = molecular target: Voltage-gated inwardly rectifying potassium channel KCNH2 (Homo sapiens) (UniProt Q12809); assay: qHTS Assay for Small Molecule Inhibitors of the Human hERG Channel Activity (AID 588834);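 note: top concentration of the series differs between compounds; % is set by controls: 0 for no effect and ±100 for the full control effect; lower thallium flux fluorescence means stronger hERG block; nearly all actives have a fitted effect of over 50% in size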
Voltage-gated inwardly rectifying potassium channel KCNH2 (Homo sapiens), sequence (Q12809 whole entry, looked up): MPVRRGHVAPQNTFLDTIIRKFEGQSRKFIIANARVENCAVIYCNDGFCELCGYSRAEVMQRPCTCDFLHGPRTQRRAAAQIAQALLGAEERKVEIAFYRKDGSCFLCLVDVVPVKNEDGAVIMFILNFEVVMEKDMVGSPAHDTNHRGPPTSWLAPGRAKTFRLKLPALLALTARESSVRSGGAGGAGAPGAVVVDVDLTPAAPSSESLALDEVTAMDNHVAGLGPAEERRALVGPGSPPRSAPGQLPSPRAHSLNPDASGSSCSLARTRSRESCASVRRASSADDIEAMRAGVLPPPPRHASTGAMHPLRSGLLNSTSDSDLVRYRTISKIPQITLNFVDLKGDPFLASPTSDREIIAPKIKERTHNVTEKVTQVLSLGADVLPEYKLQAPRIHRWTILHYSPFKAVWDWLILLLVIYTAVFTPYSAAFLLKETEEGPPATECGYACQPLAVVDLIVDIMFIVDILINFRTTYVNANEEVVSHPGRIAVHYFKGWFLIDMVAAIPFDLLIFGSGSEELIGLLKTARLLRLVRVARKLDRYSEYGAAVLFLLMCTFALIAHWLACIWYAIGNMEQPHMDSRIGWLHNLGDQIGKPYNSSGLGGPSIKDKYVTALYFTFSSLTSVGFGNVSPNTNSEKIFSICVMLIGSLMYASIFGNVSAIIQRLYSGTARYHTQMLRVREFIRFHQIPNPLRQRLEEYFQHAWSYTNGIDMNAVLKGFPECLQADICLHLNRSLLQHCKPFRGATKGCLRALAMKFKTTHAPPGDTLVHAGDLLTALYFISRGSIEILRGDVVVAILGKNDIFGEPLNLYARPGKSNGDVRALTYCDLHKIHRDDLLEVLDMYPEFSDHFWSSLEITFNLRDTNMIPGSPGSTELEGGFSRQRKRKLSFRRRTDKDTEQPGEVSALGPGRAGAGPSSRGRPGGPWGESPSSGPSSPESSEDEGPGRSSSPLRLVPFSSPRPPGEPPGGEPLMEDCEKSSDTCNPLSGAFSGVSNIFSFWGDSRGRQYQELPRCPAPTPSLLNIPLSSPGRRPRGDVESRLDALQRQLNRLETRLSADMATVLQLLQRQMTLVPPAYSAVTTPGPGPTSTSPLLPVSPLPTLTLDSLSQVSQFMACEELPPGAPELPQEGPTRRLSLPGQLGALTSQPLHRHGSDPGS
Method in brief: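 Step 1: BacMam hERG transduction of U2OS, 4 hrs RT. Step 2: overnight 37 °C, plate 2000 cells/well, 4 hr. Step 3: FluxOR load, compound 10 min, stimulate, read fluorescence.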

[5] = S16 Schwann cell viability assay (CellTiter-Glo assay) (AID 624031);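 note: native untransfected S16 rat Schwann cells; cellular ATP luminescence as a viability measure; plate controls were DMSO-treated cells for no effect and cell-free wells for full effect; nearly all actives have a fitted effect of over 70% in size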
Method in brief: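 Parental S16 cells, 24 h compound, 37 °C. ATP-luminescence viability; DMSO = 0% activity, empty wells as reference; curves classified by fit quality and efficacy.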

[6] = S16 Schwann cell PMP22 intronic element firefly luciferase assay (AID 624032); note: potency is the fitted concentration of half-maximal effect; nearly all actives have a fitted effect of over 30% in size
Method in brief: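 Rat S16 Schwann cells stably carrying a PMP22 intronic element-driven Fluc reporter were seeded overnight, then exposed to compounds for 24 h at 37 °C. Luminescence was normalized to PTC124 (positive control) and DMSO (0% activity).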

[7] = Cytotoxicity counterscreen for NFkB agonists and antagonists (AID 624476);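 note: cells exposed to compound for 48 hours; % is set by controls: 0 for no effect and ±100 for the full control effect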
[8] = qHTS Assay for Identification of Small Molecule Agonists for NFkB Signaling Pathway. (AID 624478);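 note: compounds tested together with TNF alpha at its EC50 of 10 pM; 0% is about no effect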
Method in brief: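 Compounds were added with 10 pM TNF alpha (EC50 level) to ME-180 NFkB-bla cells in low-serum Opti-MEM and incubated 5 hrs at 37 C. Beta-lactamase FRET read-out used 405 nm excitation and 460 and 530 nm emission.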

[9] = qHTS Assay for Identification of Small Molecule Antagonists for NFkB Signaling Pathway. (AID 624479; calls by dose curve;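 note: pathway stimulated with TNF alpha; % is set by controls: 0 for no effect and ±100 for the full control effect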)
[10] = NCATS anti-infectives library activity on HEK293 viability as a counter-qHTS vs the C. elegans viability qHTS (AID 1745854); note: % is set by controls: 0 for no effect and ±100 for the full control effect
Method in brief: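 Cytotoxicity counter-screen to a worm viability qHTS: CellTiter-Glo luminescence read 10 min after reagent addition. Compounds (final up to 41.7 uM, a 1:5 dilution series) incubated 24 hr at 37C with 1,500 HEK293 cells per well; digitonin control.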

[11] = molecular target: Glutathione peroxidase 1 (Homo sapiens) (UniProt P07203); assay: Primary qHTS Assay for Inhibitors of Recombinant Selenoprotein Glutathione Peroxidase 1 (GPX1) (AID 1845191); note: nearly all actives have a fitted effect of over 65% in size
Glutathione peroxidase 1 (Homo sapiens), sequence (P07203 whole entry, looked up): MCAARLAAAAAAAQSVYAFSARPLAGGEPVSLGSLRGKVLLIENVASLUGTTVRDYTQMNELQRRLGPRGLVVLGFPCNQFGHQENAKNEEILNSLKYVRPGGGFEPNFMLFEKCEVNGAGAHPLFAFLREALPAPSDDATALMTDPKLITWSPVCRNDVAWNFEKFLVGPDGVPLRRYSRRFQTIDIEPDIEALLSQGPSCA
Method in brief: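 GPX1 10 nM, GR 100 nM, GSH 1 mM, NADPH 0.5 mM, CHP 0.5 mM (final). 30-min cpd preincubation, RT. Ex340/Em450 read t=0, t=15 min.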

[12] = molecular target: Phospholipid hydroperoxide glutathione peroxidase GPX4 (Homo sapiens) (UniProt P36969); assay: Primary qHTS Assay for Inhibitors of Recombinant Selenoprotein Glutathione Peroxidase 4 (GPX4) (AID 1845192); note: % is set by controls: 0 for no effect and ±100 for the full control effect; nearly all actives have a fitted effect of over 65% in size
Phospholipid hydroperoxide glutathione peroxidase GPX4 (Homo sapiens), sequence (P36969 whole entry, looked up): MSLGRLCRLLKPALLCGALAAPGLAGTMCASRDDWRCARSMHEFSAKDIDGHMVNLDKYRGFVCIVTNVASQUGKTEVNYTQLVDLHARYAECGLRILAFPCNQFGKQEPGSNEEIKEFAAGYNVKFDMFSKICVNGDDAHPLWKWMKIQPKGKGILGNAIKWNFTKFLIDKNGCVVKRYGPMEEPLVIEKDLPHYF
Method in brief: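 qHTS, GR-coupled: GPX4 200 nM + cpd 30 min RT → GSH 1 mM, NADPH 0.5 mM, GR 100 nM → CHP 0.5 mM start; fluor 340/450 at t0 and t15 min; no-enzyme wells as control.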

[13] = qHTS drug screen for cell cycle checkpoint inhibitors in PARPi-resistant BRCA-mutant ovarian cancer cell lines. (AID 1963452; calls by dose curve); conditions: PEO1/OlaR viability, CellTiter-Glo luminescence, 96 h, stronger effect = lower value
Method in brief: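 PEO1, PEO4 and PEO1/OlaR ovarian cancer cells, 600 per well, exposed 96 h at 37C to a dilution series. Viability read by CellTiter-Glo luminescence, normalized to DMSO and empty wells; activity summarized as Z-AUC.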

[14] = qHTS profiling for inhibitors of Plasmodium falciparum proliferation (AID 504749); note: nearly all actives have a fitted effect of over 60% in size; note: potency is the fitted concentration of half-maximal effect;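 for activity, negative = inhibition: 0% = DMSO vehicle and full inhibition = artemisinin control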; conditions: P. falciparum in erythrocytes, SYBR Green DNA, 72 h, at 28.7 µM (top of the series)
Method in brief: (§1)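 Quantitative HTS: compounds pinned into medium, infected erythrocytes added (0.3% parasitemia, 2.5% hematocrit), 72 h culture at 37 C under 5% CO2. Saponin/Triton lysis with SYBR Green I, overnight RT, then fluorescence read.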

3D7 = assay: as above; conditions: P. falciparum in erythrocytes, SYBR Green DNA, 72 h; series mostly up to 28.7 µM
Method in brief: as §1

7G8 = assay: as above; conditions: P. falciparum in erythrocytes, SYBR Green DNA, 72 h; series mostly up to 28.7 µM
Method in brief: as §1

AA1029 = assay: as above; conditions: P. falciparum in erythrocytes, SYBR Green DNA, 72 h; series mostly up to 28.7 µM
Method in brief: as §1

AS120 = assay: as above; conditions: P. falciparum in erythrocytes, SYBR Green DNA, 72 h; series mostly up to 28.7 µM
Method in brief: as §1

ATS189 = assay: as above; conditions: P. falciparum in erythrocytes, SYBR Green DNA, 72 h; series mostly up to 28.7 µM
Method in brief: as §1

ATS95 = assay: as above; conditions: P. falciparum in erythrocytes, SYBR Green DNA, 72 h; series mostly up to 28.7 µM
Method in brief: as §1

C2A = assay: as above; conditions: P. falciparum in erythrocytes, SYBR Green DNA, 72 h; series mostly up to 28.7 µM
Method in brief: as §1

CP185 = assay: as above; conditions: P. falciparum in erythrocytes, SYBR Green DNA, 72 h; series mostly up to 28.7 µM
Method in brief: as §1

CP191 = assay: as above; conditions: P. falciparum in erythrocytes, SYBR Green DNA, 72 h; series mostly up to 28.7 µM
Method in brief: as §1

CP192 = assay: as above; conditions: P. falciparum in erythrocytes, SYBR Green DNA, 72 h; series mostly up to 28.7 µM
Method in brief: as §1

CP194 = assay: as above; conditions: P. falciparum in erythrocytes, SYBR Green DNA, 72 h; series mostly up to 28.7 µM
Method in brief: as §1

CP201 = assay: as above; conditions: P. falciparum in erythrocytes, SYBR Green DNA, 72 h; series mostly up to 28.7 µM
Method in brief: as §1

CP211 = assay: as above; conditions: P. falciparum in erythrocytes, SYBR Green DNA, 72 h; series mostly up to 28.7 µM
Method in brief: as §1

CP217 = assay: as above; conditions: P. falciparum in erythrocytes, SYBR Green DNA, 72 h; series mostly up to 28.7 µM
Method in brief: as §1

CP237 = assay: as above; conditions: P. falciparum in erythrocytes, SYBR Green DNA, 72 h; series mostly up to 28.7 µM
Method in brief: as §1

CP238 = assay: as above; conditions: P. falciparum in erythrocytes, SYBR Green DNA, 72 h; series mostly up to 28.7 µM
Method in brief: as §1

CP247 = assay: as above; conditions: P. falciparum in erythrocytes, SYBR Green DNA, 72 h; series mostly up to 28.7 µM
Method in brief: as §1

CP250 = assay: as above; conditions: P. falciparum in erythrocytes, SYBR Green DNA, 72 h; series mostly up to 28.7 µM
Method in brief: as §1

CP252 = assay: as above; conditions: P. falciparum in erythrocytes, SYBR Green DNA, 72 h; series mostly up to 28.7 µM
Method in brief: as §1

CCC(C)n1ncn(-c2ccc(N3CCN(c4ccc(OCC5COC(Cn6cncn6)(c6ccc(Cl)cc6Cl)O5)cc4)CC3)cc2)c1=O (stereo unspecified)
0.019: Z-AUC ([13]; measured here: PEO1 parental Z-AUC)
active: Potency [6] 3.22 µM | Potency (3D7) 3.16 µM | Potency (7G8) 3.55 µM | Potency (CP237) 5.01 µM
inactive: activity change, negative = inhibition [1] -2.36% [at 17.2 µM] | outcome [2] | Potency [3] | Potency [4] | Potency [5] | outcome [7] | outcome [8] | outcome [9] | Potency [10] | Potency [11] | Potency [12] | Z-AUC [13] -0.487 | activity, negative = inhibition ([14]; parasite line A) 0.495% | activity, negative = inhibition ([14]; parasite line B) -11% | Potency (AA1029) | Potency (AS120) | Potency (ATS189) | Potency (ATS95) | Potency (C2A) | Potency (CP185) | Potency (CP191) | Potency (CP192) | Potency (CP194) | Potency (CP201) | Potency (CP211) | Potency (CP217) | Potency (CP238) | Potency (CP247) | Potency (CP250) | Potency (CP252)
-0.0223: Z-AUC ([13]; measured here: PEO4 Z-AUC)
